Bioassay records (PubChem BioAssay)
Shown are actives, neighbours in structure and some others; about 7.6% of the full set was active somewhere.
KCNH2 WT inh – blocks the wildtype human KCNH2 potassium channel | Q12809 | activity change, % at 1.84 µM | U2OS, BacMam KCNH2, thallium flux FluxOr; stronger effect = lower value | AID 720551 | 340,000 tested, 0.37% active;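 active = maximum activity change below -70%; inconclusive = maximum activity change between -70% and -50%; inactive = maximum activity change above -50%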; also: % is scaled to controls: 0 for no effect and ±100 for the full control effect
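U2OS cells were transduced with wild-type KCNH2 virus (2.03 x 10^8 / mL) for 4 h at room temperature, then cultured overnight at 37 C. Thallium flux was read with FluxOr dye. Rate constants were normalized to DMSO controls.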
KB-3-1 cytotox – kills parental KB-3-1 adenocarcinoma cells. KB-3-1 viability, CellTiter-Glo ATP luminescence, 72 h. AID 1347075. 400,000 tested, 1.4% active. Potency, µM (top dose mostly 46.1 µM), actives largely listed as cytotoxic; also: potency is read from the fitted curve at half-maximal effect; % is scaled to controls: 0 for no effect and ±100 for the full control effect; nearly all actives have a fitted effect of over 60% in size
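Screening of KB-3-1 cells (DMEM, 10% FBS, phenol-red free) ran from lowest to highest compound concentration; after 72 h at 37 °C viability was read luminescently and curves fitted.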
KB-V1 cytotox – kills drug-selected multidrug resistant KB-V1 cells | KB-V1 MDR cells viability, CellTiter-Glo, 72 h | Potency, µM (doses to about 46.1 µM), actives largely listed as cytotoxic | 400,000 tested, 3.4% active; also: potency is read from the fitted curve at half-maximal effect; % is scaled to controls: 0 for no effect and ±100 for the full control effect; nearly all actives have a fitted effect of over 60% in size
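Readout: CellTiter-Glo luminescence, 10 min after addition. Cells: KB-V1 MDR subline, 72 h at 37 degrees C with compound. Analysis: corrected, normalized data fitted to concentration-effect curves.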
KCNH2 3.1 block – inhibitors of human KCNH2 3.1 potassium channel isoform; U2OS KCNH2 3.1, thallium flux FluxOr; stronger effect = lower value; activity change, % (tested at about 1.8 µM); 340,000 tested, 0.95% active; AID 720553;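 active = maximum activity change below -70%; inconclusive = maximum activity change from -70% to -50%; inactive = maximum activity change above -50%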;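 also: thallium influx rate constant from kinetic fluorescence after stimulation buffer; % is scaled to controls: 0 for no effect and ±100 for the full control effect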
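Kinetic fluorescence (2 min after stimulation buffer) measures Tl+ influx through KCNH2 3.1 expressed by viral transduction in U2OS cells; the rate constant is normalized against DMSO controls serving as positive and negative references.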
MCF10A rerep – inducers of DNA re-replication in MCF 10A breast cells. MCF 10A DNA re-replication, Hoechst nuclear intensity, 48 h. Potency, µM (highest dose often 46.1 µM), without a hit: top-dose activity, positive = re-replication, usual class: activators. 350,000 tested, 2.9% active. AID 624296; also: potency is read from the fitted curve at half-maximal effect; % of control where 0% means no effect; nearly all actives have a fitted effect of over 50% in size
SW480 rereplic – inducers of DNA re-replication in SW480 colon cancer cells; SW480 DNA re-replication, Hoechst DNA content imaging, 48 h; Potency, µM (series often up to 46.1 µM), inactives show at the top dose re-replication activation, hits mostly activators; 340,000 tested, 1.8% active; AID 624297; also: potency is read from the fitted curve at half-maximal effect; % of control where 0% means no effect; nearly all actives have a fitted effect of over 55% in size
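DNA re-replication was detected as more nuclei of elevated Hoechst intensity after 48 hr exposure to compound (23 nL pinned per well of 250 cells).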
Active calls of the source: *; i = inactive; ? = inconclusive; nt = no result shown; [ ] = remark or other dose. Unless noted, calls follow the shape of the dose curve; as a rule, active = well fitted curve in the direction sought with a large enough effect; inconclusive = small, poorly fitted or top-dose-only effect, or another doubt; inactive = no such curve, though single readings can be large; an effect the other way counts as inactive or inconclusive.

SMILES	KCNH2 WT inh	KB-3-1 cytotox	KB-V1 cytotox	KCNH2 3.1 block	MCF10A rerep	SW480 rereplic
CCN(CC)CCNC(=O)Cn1nc(Cc2ccncc2)c2ccccc2c1=O	18	i	?	-10	-3%	-22%
Cc1cc2c(cc1C)CSC(c1c(O)ccc3ccccc13)SC2	1	?	i	-13	18µM*	18%
CC1CCN(c2ccc3c(c2)S(=O)(=O)c2ccccc2C3=O)CC1	-12	i	i	-11	18µM*	23µM*
COc1ccc(-c2nc(CSCC(=O)NC3CCCC3)c(C)o2)cc1OC	18	i	?	-35	-4%	-13%
COC(=O)[C@@]12C[C@@H](CC(=O)NCCc3ccccc3OC)C(=O)N(CCc3ccc(OC)c(OC)c3)C1=CCC(C)(C)C2	nt	?	21µM*	nt	nt	nt
CC1(c2ccc(OC(F)F)cc2)NC(=O)N(CC(=O)N2c3ccccc3NC(=O)C2(C)C)C1=O (stereo not given)	-4	i	i	1	11%	-18%
COc1ccc(/C=N/NC(=O)CCC(=O)Nc2ccccc2)cc1OC	17	i	i	-6	15%	18%
CC1(C)S[C@@H]2[C@H](NC(=O)[C@@H](NC(=O)N3CCNC3=O)c3ccccc3)C(=O)N2[C@H]1C(=O)O	nt	nt	nt	nt	1%[20.6 µM]	0%[20.6 µM]
CCn1c(C)cc(C(=O)CSc2nnnn2C2CCCC2)c1C	0	i	9.2µM*	-9	?	1%
Cc1ccc(-c2cccc(C(=O)NCc3ccccc3)n2)c2ccccc12	-10	?	?	-14	?	16µM*
O=C(C[n+]1ccc2ccccc2c1)c1ccc(NC(=O)c2ccccc2)cc1	3	21µM*	i	5	2%	-4%
O=c1cc(O)c2ccc(O)cc2o1	-8	i	i	2	-1%	6%
COCCNc1c2c(nc3c(-c4ccccc4)c(C)nn13)CCCC2	10	i	?	14	24%	4%
N#C/C(=C\Nc1ccc2c(c1)OCCO2)c1nc2ccccc2[nH]1	-8	?	15µM*	-6	?	?
c1ccc(Nc2nc(N3CCCCC3)nc(N3CCCCC3)n2)cc1	2	i	i	-30	-11%	-3%
CC(C)(C)c1ccc(OCCC(=O)OCC(=O)NCc2ccccc2)cc1	-1	i	i	-3	-1%	-12%
O=C(/C(=C/c1ccccc1Cl)c1ccccc1)N1CCOCC1	5	i	23µM*	-1	15%	0%
CCNC(=S)N(Cc1cccs1)Cc1cc2cc(OCC)ccc2[nH]c1=O	-4	i	12µM*	1	-6%	-5%
COc1ccccc1CC(=O)N1CCOCC1	-2	i	i	-6	-4%	-41%
C=CCN(c1ccccc1OC)S(=O)(=O)c1cccc(C(=O)OCC(=O)c2c[nH]c3ccccc23)c1	-4	?	12µM*	1	-41%	?
COc1ccccc1NC(CC(=O)c1ccccc1)C(=O)OCC(=O)c1ccc(F)cc1 (stereo not given)	-6	i	i	-33	?	nt
O=C(COc1ccccc1C(=O)Nc1ccccc1F)Nc1ccc(Br)cc1	nt	?	i	nt	nt	nt
Cc1cc(C)c2c(n1)SCC(=O)N2CC(=O)Nc1cccc(C)c1C	nt	i	i	nt	nt	nt
Cc1cc(C(=O)CSc2cccc[n+]2[O-])c(C)n1-c1ccc(OC(F)F)cc1	0	i	i	4	-6%	-5%
O=C(c1ccc2c(c1)OCO2)C1CCCN(Cc2ccc(OC(F)F)cc2)C1 (stereo not given)	-8	i	?	-94*	-11%	-12%
SMILES	KCNH2 WT inh	KB-3-1 cytotox	KB-V1 cytotox	KCNH2 3.1 block	MCF10A rerep	SW480 rereplic
O=C(/C=C/c1cn(-c2ccccc2)nc1-c1cccnc1)c1ccco1	13	?	21µM*	-8	?	?
N#Cc1c(NC(=O)CSc2ncn[nH]2)sc2c1CCCC2	2	?	?	-7	?	-5%
Cc1cc(NS(=O)(=O)c2ccc(NC(=S)NC(=O)c3cccnc3)cc2)no1	-2	i	i	3	-9%	3.3µM*
Cc1ccc(N=C2CCCN2Cc2ccccc2)c(C#N)c1	1	?	18µM*	-1	4%	5%
CCOC(=O)c1[nH]c(C)c(CN(C(C)=O)c2ccc(OCC)cc2)c1C	-3	?	?	-12	-3%	-5%
CC(C)(CNC(=S)NCCc1ccccc1)CNC(=S)NCCc1ccccc1	8	?	i	-12	23µM*	?
COc1ccccc1CNc1ncnc2sccc12	-4	?	5.2µM*	-7	19%	-5%
COc1cc(NCCCCC(C)N)c2nccc(C)c2c1 (stereo not given)	-11	5.2µM*	?	4	nt	nt
CSCCC(NS(=O)(=O)c1cccs1)C(=O)NCc1ccc(C)cc1 (stereo not given)	2	i	?	7	3%	0.16µM*
COc1cc(Cl)ccc1NC(=S)N(CCCN1CCOCC1)Cc1cn(C)c2ccccc12	0	?	i	-1	?	?
CCOC(=O)CCN(Cc1cccs1)S(=O)(=O)c1ccc(Cl)cc1	0	i	15µM*	-1	0%	-7%
COc1ccc(O)c(C(=O)/C=C/c2cc3ccccc3o2)c1	-5	i	i	10	2.6µM*	?
OCC1OC(Oc2c(Br)cc(Br)cc2Br)C(O)C(O)C1O (stereo not given)	0	i	i	-17	11%	-6%
COc1cc(-c2cnc3c(NC=O)cc(-c4ccccc4)cn23)cc(OC)c1OC	nt	?	i	nt	nt	nt
O=c1[nH]c(NCc2ccccc2)nc2c1CCC2	-8	i	i	11	1%	-7%
COc1ccc(C(=O)NCc2cccnc2)cc1S(=O)(=O)N1CCCc2ccccc21	4	i	?	0	-3%	-11%
Cc1cccc(NC(=O)NCc2cccnc2)c1C	-5	i	i	-5	13%	60%
CCNS(=O)(=O)c1ccc(C(=O)OCc2cc(=O)oc3cc(OC)ccc23)cc1	6	i	i	-3	15µM*	?
CCC(=O)N1CCc2cc(S(=O)(=O)NCCC(=O)Nc3cc(C)ccc3OC)ccc21	nt	i	i	nt	nt	nt
